CBX7 inh: CBX7 chromodomain binding inhibitors, primary screen, biochemical, AlphaScreen | Chromobox protein homolog 7 (Homo sapiens), O95931 | AlphaScreen His6-CBX7 / biotin-H3K27me3 peptide binding; active compounds read low | normalised signal (fraction of DMSO) (concentration not given with the values) | actives 1.1% (n = 66,000) | AID 1224903, 2016; in the data active means normalised signal below about 0.5
Target sequence (O95931 whole entry, looked up): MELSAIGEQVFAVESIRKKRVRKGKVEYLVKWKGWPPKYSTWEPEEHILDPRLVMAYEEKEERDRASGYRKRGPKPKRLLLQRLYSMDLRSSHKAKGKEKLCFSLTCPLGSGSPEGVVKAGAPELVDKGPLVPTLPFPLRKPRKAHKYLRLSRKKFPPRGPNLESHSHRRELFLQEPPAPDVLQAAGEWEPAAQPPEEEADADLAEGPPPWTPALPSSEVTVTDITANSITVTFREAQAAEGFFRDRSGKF
The depositor's hits bear a star. Only a selection was taken, and hits are over-represented in it overall.

SMILES | CBX7 inh
Cc1ccc(N(CC(=O)Nc2ccc(Br)c(C)c2)S(=O)(=O)c2c(C)noc2C)cc1 | 0.96
CS(=O)(=O)Nc1ccc(Cl)c2cccnc12 | 0.0026*
Cc1ccccc1Oc1cc([N+](=O)[O-])cc2c1C(=O)Nc1cc(Cl)ccc1O2 | 0.084*
O=C(CCn1nc(-c2ccc(Cl)cc2)ccc1=O)NCc1ccc(F)cc1Cl | 1.1
CCOc1ccc(-n2c(Cc3cc(=O)[nH]c(=O)[nH]3)nnc2SCC(=O)Nc2ccccc2)cc1 | 0.9
CCN(CC)S(=O)(=O)c1ccc2c(c1)N(CC(=O)N1CCN(C)CC1)C(=O)CO2 | 1
CCOC(=O)c1cnc2c(C)cccc2c1Nc1ccc(F)cc1 | 1.3
CCOC(=O)c1ccc(NC(=O)COc2ccc(OC)cc2)cc1 | 1.3
COCCNC(=O)c1cnn2c(C)c(Cc3cccc(Br)c3)c(C)nc12 | 1
O=C(NCc1ccccc1Cl)c1cc(=O)nc2sc(-c3ccccc3)nn12 | 0.83
COc1ccc2oc(-c3ccccc3)c(C(=O)N3CCCCC3)c2c1 | 1
O=C(CC1(O)C(=O)N(CCc2ccccc2)c2ccc(Br)cc21)c1ccccc1 (stereo not drawn) | 0.63
Cc1ccc(-n2c(CCC(=O)O)ccc2-c2ccc(Cl)cc2)cc1 | 1.1
CCc1nnc(NC(=O)c2cc(OC)c(OC)c(OC)c2)s1 | 0.99
Clc1ccc2nc(-c3ccccn3)c(Nc3ccccc3)n2c1 | 0.59
Cc1ccc2nc(-c3ccccc3)c(Nc3ccc4c(c3)OCCO4)n2c1 | 1.1
Cc1c(NC(=O)c2cccnc2)cccc1-c1nc2ccccc2o1 | 1
COc1ccc(-c2csc(Nc3cccc(C(F)(F)F)c3)n2)cc1F | 0.75
O=C(CN1C(=O)CCSc2ccccc21)NCCN1CCOCC1 | 1
CCCCN1CCCc2cc(CN(CCCN3CCOCC3)C(=O)Nc3ccc(CC)cc3)ccc21 | 0.23*
COCCN(CCOC)S(=O)(=O)c1ccc(C(=O)Nc2nnc(-c3cccc(OC)c3)o2)cc1 | 0.95
CCOc1ccc(Nc2nc(-c3c(C)nc4sccn34)cs2)cc1 | 0.67
COc1ccc(CCNC(=O)CCc2c(C)nc3ncnn3c2C)cc1OC | 1.1
Cc1cccc(-c2nnc(NC(=O)c3ccc(Cl)cc3)o2)c1 | 0.86
CCOC(=O)C1CCCN(c2c(N3CCN(c4cccc(C)c4)C(C)C3)c(=O)c2=O)C1 (stereo not drawn) | 0.94
SMILES | CBX7 inh
COc1ccccc1N1CCN(c2nnc(C)c3ccccc23)CC1 | 1.2
Cc1noc(C(=O)NC(C)c2ccccc2)c1Cl (stereo not drawn) | 1
O=C(Nc1cccc(-c2nc3ncccc3o2)c1)c1ccc(Cl)c(Cl)c1 | 0.97
CC1CCN(CCNS(=O)(=O)c2ccc3c(c2)CCC(=O)N3)CC1 | 1.1
O=S(=O)(c1ccccc1)c1nc(-c2ccccc2F)oc1N1CCCCCC1 | 0.98
CCCN(CCC)S(=O)(=O)c1ccc(C(=O)Nc2nc(-c3ccncc3)cs2)cc1 | 0.97
CCCCOc1ccc(-c2nc3ccccc3c(C(=O)O)c2C)cc1 | 1
CC(C)(C)c1ccc(-c2nnc(NC(=O)Nc3ccc(Cl)cc3)s2)cc1 | 0.91
Cc1cccc(CCNC(=O)C2c3ccccc3C(=O)N3CCc4ccccc4C23)c1 (stereo not drawn) | 1.1
COc1ccc(CNC(=O)CC2Oc3ccc(Cl)cc3NC2=O)cc1 (stereo not drawn) | 1.1
O=C(Nc1ccc(F)cc1)c1ccc(CNc2c(N3CCCCC3)c(=O)c2=O)cc1 | 0.91
COc1cccc(CNc2sc3c(c2C(=O)Nc2cc(OC)ccc2OC)CCCC3)c1 | 0.77
Cc1cccc(CN2CCN(CC(=O)N3CCCCCC3)C2=O)c1 | 1
CCOCCCNC(=O)C1CCCN(C(=O)c2cc3sccc3n2CC)C1 (stereo not drawn) | 1
CC(=O)N1CCc2cc(S(=O)(=O)NC(CC(C)C)C(=O)NC(C)c3ccccc3)ccc21 (stereo not drawn) | 0.94
Cc1cccc(C)c1Nc1c(-c2ccccn2)nc2ccc(Cl)cn12 | 0.54
CCCCN(CCCC)S(=O)(=O)c1ccc(C(=O)Nc2nnc(C3CC3)o2)cc1 | 0.045*
CC(=O)Nc1ccc(Nc2nc(-c3ccccc3)cs2)cc1 | 0.86
COc1ccc(C(=O)N2CC(=O)Nc3ccc(C)cc3C2c2ccc(F)cc2)c(OC)c1 (stereo not drawn) | 0.3*
Cc1cccc(-n2c(Cc3cc(=O)[nH]c(=O)[nH]3)nnc2SCC(=O)N2CCCC2)c1 | 1
Cc1ccc(Nc2nc3nonc3nc2NCCO)cc1 | 0.94
CCCCN(CC)S(=O)(=O)c1ccc(C(=O)Nc2c(C(=O)OCC)oc3ccccc23)cc1 | 1.1
Cc1ccc(CC(=O)Nc2ccc3nc(N4CCN(c5ncccn5)CC4)cc(C)c3c2)cc1 | 1.1
COc1ccccc1-c1cc2nc(C)c(CCC(=O)NCCN3CCOCC3)c(C)n2n1 | 0.87
COc1ccc(C(=O)CSc2nnc(Cc3cc(=O)[nH]c(=O)[nH]3)n2-c2ccc(F)cc2)cc1 | 1.1
SMILES | CBX7 inh
CC1CCN(S(=O)(=O)c2ccc(C(=O)Nc3nc(-c4ccncc4)cs3)cc2)CC1 | 1
Cc1ccc(Nc2nc(-c3c(C)nc4ccccn34)cs2)cc1 | 0.9
COc1cc(C(=O)N2CCCC(c3ccccc3)C2)cc(OC)c1OC (stereo not drawn) | 0.99
CCOc1ccc(NC(=O)C2CCN(c3nn4c(=O)cc(C)nc4s3)CC2)cc1 | 1
CC1CN(c2nc(-c3ccc(Cl)cc3Cl)nc3ccccc23)CC(C)O1 (stereo not drawn) | 0.91
c1ccc2cc(-c3csc(Nc4ccc5c(c4)OCO5)n3)ccc2c1 | 0.5*
Cc1ccc(N2C(=O)c3ccccc3C2Nc2ccc(Cl)cc2Cl)nc1 (stereo not drawn) | 0.87
COc1ccc(C2C(C(=O)NC3CCCCCC3)CCC(=O)N2c2ccc3c(c2)OCO3)cc1 (stereo not drawn) | 1
C1=CC2=C(CO1)OCc1c2[nH]c2ccc3ccccc3c12 | 0.43*
Cc1ccccc1-c1nc(CS(=O)(=O)CC(=O)N2CCCCC2)c(C)o1 | 0.99
O=C(CC(Nc1ccc2ccccc2c1)c1ccncc1)c1cccnc1 (stereo not drawn) | 1.2
COc1ccc(NC(=O)[C@H](Cc2ccccc2)N2Cc3ccccc3C2=O)cc1OC | 0.42*
O=C(O)c1ccc(-c2nc(-c3ccc(-c4ccccc4)cc3)c(-c3ccc(-c4ccccc4)cc3)[nH]2)cc1 | 0.54
COc1cccc(-n2ccnc2SCC(=O)Nc2ccc(OC)cc2OC)c1 | 0.97
CC(C)(C)n1cnc2cc(NCc3ccncc3)ccc21 | 0.96
Cc1ccccc1Cc1c(C)nc2c(C(=O)NCCCN3CCOCC3)cnn2c1C | 0.86
O=C(c1cc(-c2ccncc2)nc2ccccc12)N1CCN(c2ccccn2)CC1 | 0.85
Cc1ccc(-c2ccc(=O)n(CCC(=O)N3CCOCC3)n2)cc1 | 1
Cc1nn(C)c(C)c1S(=O)(=O)N(CC(=O)NCc1ccccc1)c1ccc(C(C)C)cc1 | 1.3
CCc1cccc(C)c1NC(=O)CCCN1C(=O)c2cccnc2C1=O | 1
CCCCN(C)CCCNC(=O)c1cc(Nc2ccc(OC)c(OC)c2)nc2ccccc12 | 0.74
Cc1ccc(Nc2nc(-c3ccc(F)c(C)c3)cs2)nc1 | 0.84
CCOc1ccccc1NC(=O)c1c(NC(=O)c2cccs2)sc2c1CCCCC2 | 1.1
COc1cc(/C=C/c2cc(C(F)(F)F)[nH]c(=O)n2)ccc1OCc1ccc(Cl)cc1Cl | 0.26*
CCc1cc(-c2nc(-c3ccc(Cl)c(Cl)c3)cs2)ccn1 | 1.2
Cc1cccc(OCc2nc(C#N)c(NCc3ccc4c(c3)OCO4)o2)c1 | 0.43*
CCOc1ccc(N2C(=O)c3cccnc3C2Nc2ccc(Br)c(C)c2)cc1 (stereo not drawn) | 0.16*
CCOc1ccc(-c2cc(C(=O)NCCN(CC)c3ccccc3)c3ccccc3n2)cc1 | 0.94

Assay outcomes: PubChem BioAssay, Bradner/Qi Labs at DFCI
